These results are taken from PubChem BioAssay AID602409 (Sanford-Burnham Center for Chemical Genomics, 2012).

As a reminder, the inhibition is the drop in the measured response relative to a control, in per cent.

This is one part of the list. Active and inactive are the calls of the source.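 Rule for the calls: active = mean inhibition over four retests above 40%; inactive = the rest.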

The assay deals with C-X-C chemokine receptor type 6 (Homo sapiens) (UniProt O00574). The assay is described as follows: CXCR6 receptor antagonists, confirmation, cell-based, single concentration, beta-arrestin, luminescence (AID 602409).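 Note: receptor stimulated with 10 nM CXCL16 agonist; beta-galactosidase fragment complementation upon beta-arrestin recruitment to receptor; plate controls were CXCL16 plus DMSO for no effect and DMSO without CXCL16 for full effect.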 Conditions: CHO-K1 CXCR6 PathHunter beta-arrestin, at 20 µM, active compounds read high.
C-X-C chemokine receptor type 6 (Homo sapiens), sequence (O00574 whole entry, looked up, the tested form may be a part): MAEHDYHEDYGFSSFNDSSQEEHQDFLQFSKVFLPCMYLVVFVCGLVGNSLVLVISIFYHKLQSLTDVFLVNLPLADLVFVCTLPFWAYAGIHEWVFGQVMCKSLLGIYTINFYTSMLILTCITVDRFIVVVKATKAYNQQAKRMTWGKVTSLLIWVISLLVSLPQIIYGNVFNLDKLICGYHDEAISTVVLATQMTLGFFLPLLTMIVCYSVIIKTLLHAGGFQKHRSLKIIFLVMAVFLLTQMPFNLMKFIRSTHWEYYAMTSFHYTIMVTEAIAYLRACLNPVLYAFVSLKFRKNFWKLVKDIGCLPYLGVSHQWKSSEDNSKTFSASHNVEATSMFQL
In the case of `CCCCNC(=S)N/N=C1\CCCCc2ccccc21`, the inhibition is 24.7% (inactive). The result for `Cc1ccc(-n2[nH]c(C)c(/C=N/N3C(=O)c4cccc5cccc(c45)C3=O)c2=O)cc1` reads 60.2% (active). The result for `O=C1C=CC(=O)N1c1ccc(N2CCCCC2)cc1` reads 63.5% (active). The result for `CC(=O)/C(=N\Nc1ccc(Cl)cc1Cl)Sc1cccc2cccnc12` reads 81% (active); that for `COc1ccc(-c2csc(Cc3nc(O)cs3)n2)cc1`, 77% (active).

As to `C/C(=N\NC(=O)Cc1ccc(Cl)cc1)c1ccccn1`, the inhibition was 104% (active). The result for `O=C(CSc1cccc2cccnc12)N/N=C/c1cccnc1` reads 67.2% (active); that for `Cc1cc(C(=O)NCCCc2ccccc2)no1`, 9.46% (inactive). The result for `Cc1cc(C)nc(S/C=C/C(=O)c2ccccc2)n1` reads 41.5% (active); that for `CCCCCCCCCCOC(=O)C[N+](C)(C)CC1CCCCC1O` (centres undefined), 14.4% (inactive). The result for `CCC(=O)OCCNc1nc(-c2ccccc2)nc2ccccc12` reads 11.6% (inactive); that for `O=[N+]([O-])/C=C/c1ccc2c(ccn2Cc2ccccc2)c1`, 76.2% (active); that for `CCOCCCN1C(=O)C2C(C(=O)Nc3ccc(OCC)cc3)C3C=CC2(O3)C1C(=O)NC1CCCCC1` (centres undefined), -4.97% (inactive). Regarding `Cc1c(C(=O)NCCN(C)C)oc2ccc(S(=O)(=O)N3CCCC3)cc12`, the inhibition was 10.1% (inactive). The result for `O=C(C1CC(=O)N(C2CCCCC2)C1)N1CCN(c2ccccc2)CC1` (centres undefined) reads 3.17% (inactive); that for `CCCCCCCCCCOC(=O)Cn1c(COc2cccc(OC)c2)[n+](C)c2ccccc21`, 4% (inactive).

For `COC(=O)/C=C\C(=O)Nc1cccc([N+](=O)[O-])c1`, the inhibition was 45.6% (active). The result for `CC(=O)Nc1cc(-c2ccc(N3CCN(C)CC3)cc2)cn2c(-c3ccc(F)cc3)cnc12` reads 31.3% (inactive); that for `O=C(Nc1ccccc1Cl)/C(Cl)=C(\Cl)S(=O)c1ccccc1` (centres undefined), 81% (active); that for `CC(C)N=C1CCCC1C(=S)SSC(=S)C1CCCC1=NC(C)C` (centres undefined), 94.9% (active).

Consider `CCN(CC)CCn1c(N)c(S(=O)(=O)c2ccccc2)c2nc3ccccc3nc21`, for which the inhibition is 55% (active).

`O=C(Nc1ccccc1)c1nnsc1S(=O)(=O)c1ccc(Cl)cc1`: the inhibition is 19.7% (inactive). As to `COCCCNC(=S)NC(=O)c1ccc([N+](=O)[O-])cc1`, the inhibition is 19.8% (inactive). The result for `COc1cccc2sc(N(CCCN(C)C)C(=O)CCS(=O)(=O)c3ccccc3)nc12` reads 81% (active).
